Bioassay records deposited in PubChem by National Center for Advancing Translational Sciences (NCATS).
PI5P4K alpha inh: qHTS for Inhibitors of phosphatidylinositol 5-phosphate 4-kinase (PI5P4K); AID 652105, 2013; PI5P4Kalpha enzyme, ADP-Glo luminescence, 60 min; hits give low values; hit rate 1.2% among 330,000; max response, %; Phosphatidylinositol 5-phosphate 4-kinase type-2 alpha (Homo sapiens), P48426; active means max response of -50% or lower; inconclusive means between -30% and -50%; inactive means -30% or higher; further: value at the top dose of about 77 µM
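Compounds were pin-transferred onto PI5P4Kalpha and substrate in HEPES pH 7.4 buffer with EGTA, CHAPS and 5% DMSO. ATP (5 microM final) started the reaction, which ran 60 minutes at room temperature before ADP-Glo detection.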
Pol eta inh-1: qHTS for Inhibitors of Polymerase Eta; DNA polymerase eta (Homo sapiens), Q9Y253; recombinant Pol eta, fluorescent DNA replication assay; Potency, µM (titrated, usually from 114 µM), usual class: inhibitors; hit rate 1.2% among 390,000
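Pol eta at 10 nM preincubated with compounds 15 min at room temperature; reaction started with fluorescent substrate (50 nM final) and read kinetically at 0 and 10 min.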
WRN inhibitor: qHTS for Inhibitors of WRN Helicase | WRN helicase unwinding, fluorescent forked duplex, kinetic | AID 651768, 2012 | Potency, µM (series often up to 114 µM), hits mostly inhibitors | Bifunctional 3'-5' exonuclease/ATP-dependent helicase WRN (Homo sapiens), Q14191 | hit rate 0.46% among 360,000; further: nearly all actives have a fitted effect of over 55% in size
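Primary qHTS, 1536-well format. 20 nM WRN + compound, 15 min RT; start with 100 nM forked fluorophore/quencher duplex, 2 mM ATP (final); kinetic read ex 525/em 598 nm.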
Pol kappa inh-1: qHTS for Inhibitors of Polymerase Kappa; hit rate 0.53% among 400,000; purified Pol kappa, fluorescent DNA synthesis assay, 10 min; Potency, µM (highest dose often 107 µM), hits mostly inhibitors
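Pol kappa 10 nM + cpd, 15 min RT; start w/ substrate 50 nM final; fluorescence kinetic read, 0 and 10 min. Neg ctrl: buffer, no enzyme.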
Pol beta inh: qHTS Assay for Inhibitors of DNA Polymerase Beta. Pol beta primer extension/strand displacement, fluorescence kinetic. Potency, µM (titrated, usually from 114 µM), actives largely listed as inhibitors. hit rate 1.3% among 340,000
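Pol beta (10 nM) was preincubated with compound for 15 min at room temperature. The reaction was then started with 50 nM substrate and read immediately and after a further 10 min at room temperature.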
POLI inh: qHTS for Inhibitors of Polymerase Iota; DNA polymerase iota (Homo sapiens), Q9UNA4; Pol iota fluorescent replication assay, 10 min; hit rate 1% among 390,000; Potency, µM (doses to about 115 µM), actives largely listed as inhibitors
Target sequence (Q9UNA4 whole entry, looked up): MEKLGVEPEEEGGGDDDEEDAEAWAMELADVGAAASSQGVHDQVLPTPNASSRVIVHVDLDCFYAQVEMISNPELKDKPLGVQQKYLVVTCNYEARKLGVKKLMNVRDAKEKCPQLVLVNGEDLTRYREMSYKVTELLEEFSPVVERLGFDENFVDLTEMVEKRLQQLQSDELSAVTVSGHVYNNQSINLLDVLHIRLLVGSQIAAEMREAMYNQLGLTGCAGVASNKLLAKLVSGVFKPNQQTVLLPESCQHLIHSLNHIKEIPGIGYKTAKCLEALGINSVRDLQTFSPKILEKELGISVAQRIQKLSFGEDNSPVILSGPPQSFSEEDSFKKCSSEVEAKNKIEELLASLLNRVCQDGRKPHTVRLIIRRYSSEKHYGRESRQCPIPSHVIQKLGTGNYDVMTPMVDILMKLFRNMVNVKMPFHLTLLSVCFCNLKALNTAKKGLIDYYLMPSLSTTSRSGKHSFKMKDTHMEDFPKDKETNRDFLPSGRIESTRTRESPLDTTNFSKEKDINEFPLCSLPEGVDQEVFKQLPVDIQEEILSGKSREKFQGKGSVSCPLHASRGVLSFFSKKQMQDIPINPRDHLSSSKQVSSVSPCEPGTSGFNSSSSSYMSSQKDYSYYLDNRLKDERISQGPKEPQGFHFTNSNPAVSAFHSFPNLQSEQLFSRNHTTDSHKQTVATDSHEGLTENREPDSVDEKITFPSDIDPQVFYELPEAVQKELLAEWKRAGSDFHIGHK
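Pol iota at 10 nM preincubated 15 min with compounds at room temperature; reaction started with fluorescent substrate, 50 nM final. Fluorescence read kinetically at 0 and 10 min; buffer-only wells as negative control.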
GALK inh confirm: Confirmation Assay for Inhibitors of Human Galactokinase (GALK); purified GALK, Kinase-Glo ATP depletion luminescence; Potency, µM (series often up to 115 µM), actives largely listed as inhibitors; shares compounds with Pol eta inh-1; hit rate 70% among 150
GALK redox cs: Confirmatory Assay for Inhibitors of Human Galactokinase (GALK): Phenol-HRP redox assay counterscreen. shares compounds with Pol eta inh-1. Phenol red-HRP H2O2 redox cycling, absorbance 600 nm. Potency, µM (doses to about 115 µM), most hits filed as inhibitors. hit rate 40% among 150. AID 2035, 2009
HEK293 tox: Secondary Assay for Inhibitors of Human Galactokinase (GALK): HEK-293 Cell Viability Assay; hit rate 10% among 170; HEK-293 viability, ATP luminescence (CellTiter-Glo), 24/48 h; shares compounds with Pol eta inh-1; AID 2547, 2010; Potency, µM (titrated, usually from 46.1 µM), hits mostly inhibitors
Pol kappa inh-2: qHTS for Inhibitors of Polymerase Kappa: Confirmatory Assay for Cherry-picked Compounds. shares compounds with Pol eta inh-1. purified Pol-kappa, fluorescent strand-displacement substrate. Potency, µM, usual class: inhibitors. hit rate 76% among 920. AID 720501, 2013
Pol eta inh-2: qHTS for Inhibitors of Polymerase Eta: Confirmatory Assay for Cherry-picked Compounds | Pol eta primer extension, TAMRA/BHQ fluorescence, 10 min | Potency, µM, hits mostly inhibitors | shares compounds with Pol eta inh-1 | AID 720502, 2013 | hit rate 64% among 2,600
Numbers stand for hits; n = inactive; u = inconclusive; x = not tested or not shown; [ ] = remark or other dose. Sampled rows, rich in hits. Any-hit rate of the full collection: about 2.8%. Unless noted, the call rests on the fitted dose curve; in most records, active means well fitted curve in the direction sought with a large enough effect; inconclusive means small, poorly fitted or top-dose-only effect, or another doubt; inactive means no such curve, though single readings can be large; an effect the other way counts as inactive or inconclusive.

SMILES	PI5P4K alpha inh	Pol eta inh-1	WRN inhibitor	Pol kappa inh-1	Pol beta inh	POLI inh	Pol eta inh-2	others
Cc1ccc(-c2nc3cc(Cl)ccc3o2)cc1NC(=O)COc1ccc(F)cc1	x	x	x	n	n	n	x
Cc1ccc2c(=O)cc(C(=O)Nc3nc4ccc(Cl)cc4s3)oc2c1C	x	79µM	x	u	6.3µM	u	u
C[n+]1ccnc2ccccc21	x	x	x	n	x	n	x
CCOC(=O)c1cc(-c2ccc(OC)cc2)n(CCC(=O)Nc2ccc(OC)cc2OC)c1C	x	n	x	n	n	n	x
O=C(c1cccc(Cl)c1)N1c2ncnn2C2(CCCCC2)[C@@H]2CCCC[C@@H]21	x	n	x	n	n	u	x
CC(C)(C)n1ncc2c(=O)n(Cc3cccc(Oc4ccccc4)c3)cnc21	x	x	x	n	x	n	x
O=C(Cn1ncc2c(=O)oc3ccccc3c21)Nc1cc(F)ccc1F	x	n	x	n	n	n	x
O=C(CCN1C(=O)/C(=C\C=C\c2ccccc2)SC1=S)Nc1ccccc1C(=O)O	u	25µM	u	u	n	u	u
O=C(Cc1ccc(Br)cc1)N/N=C/c1ccc(-c2cccc(C(=O)O)c2)o1	u	22.4µM	n[11.6 µM]	u	u	n	30.1
Cc1cccc(C)c1NC(=O)CN(C)C(=O)c1ccc2nc[nH]c2c1	n	u	n[11.6 µM]	u	x	22µM	67
CC(=O)c1sc2nc(SCC(=O)NCCc3ccccc3)[nH]c(=O)c2c1C	n	n	n	n	n	n	x
N#Cc1ccsc1NC(=O)COC(=O)C1=NNC(=O)CC1	-82	20µM	u	u	x	14µM	76
COc1ccc2nc(Cl)c(C3CC(c4ccco4)=NN3C(=O)CCCC(=O)O)cc2c1 (stereo not given)	n	35.5µM	n[11.6 µM]	28.2µM	u	22.4µM	75.7
O=C(O)c1cccc(S(=O)(=O)Nc2cc(Cl)ccc2Cl)c1	n	n	n	n	n	n	x
O=C(O)c1ccc(NC(=O)C(c2ccccc2)c2ccccc2)cc1	n	n	n	n	n	n	x
O=C(COC(=O)C1CC1)Nc1ncc(Cl)cc1Cl	n	28µM	u	n	x	u	48
O=C(O)c1ccc(CSc2n[nH]c(-c3ccco3)n2)cc1	n	11µM	u	45µM	u	20µM	u
O=C1CCC(C(=O)OCC(=O)Nc2ccccc2Br)=NN1	n	n	n	x	x	x	x
CNC(=O)c1cc(-c2cccs2)on1	x	x	x	n	x	n	x
CCc1ccc(N2CC(C(=O)OCc3nc4ccsc4c(=O)[nH]3)CC2=O)cc1 (stereo not given)	n	39.8µM	n[11.6 µM]	79.4µM	x	u	67.5
Cc1c(C(=O)O)cccc1-c1ccc(C=O)o1	n	5.01µM	n	u	28.2µM	u	84.9
Cc1cc(=O)oc(C)c1C(=O)NNC(=O)C1(C)CC1Br (stereo not given)	n	n	n	n	n	n	x
